Laboratory results as given in the supplement of paper PMC10600219.
Where a name gives a salt, the structure may show the parent alone. Over roughly 2,800 compounds, “cell viability relative to vehicle” has its median near 0.98; the lowest 2% begin near 0.45. What follows is part of a selection rich in the lowest values, with near analogues and random picks from the rest.

The molecules below were run on NCI-H2228 alectinib-DTP (assay: cell viability relative to vehicle (fraction of vehicle); NCI-H2228 is an ALK-positive lung cancer line and DTP means drug-tolerant persister; higher = less growth inhibition). Settings: 100 nM; treatment time 6 days.
Summary of the method: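 NCI-H2228 parental cells and drug-tolerant persister cells were plated in 384-well plates; the persisters had been generated with 1000 nM of a targeted drug over 13 days. One day later, the 3114-agent TargetMol anti-cancer compound library was added at 100 nM, with DMSO serving as vehicle. ATP was measured 6 days after that using the CellTiter-Glo 3D Cell Viability Assay. Values are cell viability expressed relative to vehicle-treated cells.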

Compound | cell viability
CC(C)=CCC[C@](C)(O[C@@H]1O[C@H](CO)[C@@H](O)[C@H](O)[C@H]1O)[C@H]1CC[C@]2(C)[C@@H]1[C@H](O)C[C@@H]1[C@@]3(C)CC[C@H](O)C(C)(C)[C@@H]3[C@@H](O[C@@H]3O[C@H](CO)[C@@H](O)[C@H](O)[C@H]3O[C@@H]3O[C@@H](C)[C@H](O)[C@@H](O)[C@H]3O)C[C@]12C [Ginsenoside Re] | 0.852
C[C@H]1CNC(=O)c2cnn3ccc(nc23)N[C@H](C)c2cc(F)ccc2O1 | 0.904
NC(=O)c1nc(-c2c(F)cccc2Cl)oc1Nc1ccc(C(=O)N2CCOCC2)cc1 | 0.929
C=C(C)[C@@H]1CC[C@]2(C(=O)O)CC[C@]3(C)[C@H](CC[C@@H]4[C@@]5(C)CCC(=O)C(C)(C)[C@@H]5CC[C@]43C)[C@@H]12 [Betulonic acid] | 1.08
O=C(Nc1ccc(C(O)(C(F)(F)F)C(F)(F)F)cc1)c1ccc(C(F)(F)F)cc1 | 0.963
NNC(=O)c1ccccn1 [2-Picolinyl hydrazide] | 1.02
Clc1ccc(NN=C(c2ccccc2)c2ccccn2)nc1 | 0.74
CN(C)C(=S)NN=C(c1ccccn1)c1ccccn1 | 0.45
CC1=C(C(=O)Nc2ccc3[nH]ncc3c2)C(c2ccc(F)cc2)NC(=O)N1 (stereo not given) | 1.09
CN1CCN(c2ccc(-c3ccncc3-c3cc(F)c(O)c(F)c3)cc2)CC1 | 1.11
CCc1cnn2c(NCc3ccc[n+]([O-])c3)cc(N3CCCC[C@H]3CCO)nc12 [Dinaciclib] | 0.17
COc1ccc(CNc2nc(N3CCC[C@H]3CO)ncc2C(=O)NCc2ncccn2)cc1Cl [Avanafil] | 0.984
COc1cc2c3cc1Oc1c(OC)c(OC)cc4c1[C@@H](Cc1ccc(O)c(c1)Oc1ccc(cc1)C[C@@H]3N(C)CC2)N(C)CC4 [Berbamine] | 1.09
CC(=O)Oc1cc(C)c(OC(C)=O)c2ccccc12 [Menadiol Diacetate] | 1.11
COc1ccc(/C(C#N)=C/c2ccc(N3CCC(O)CC3)s2)cc1OC | 0.953
Cc1cc(C(=O)Nc2nc3cccc(Cl)c3n2[C@@H]2CCCCN(C(=O)/C=C/CN(C)C)C2)ccn1 [Nazartinib] | 0.907
CCOc1cc2ncc(C#N)c(Nc3ccc(F)c(Cl)c3)c2cc1NC(=O)/C=C/CN(C)C [Pelitinib] | 0.507
Cc1cc(NC(=O)c2cccc(NC(=O)/C=C/CN(C)C)c2)ccc1Nc1nccc(-c2cccnc2)n1 | 0.841
CN(C)C/C=C/C(=O)Nc1ccc(C(=O)Nc2cccc(Nc3ncc(Cl)c(-c4c[nH]c5ccccc45)n3)c2)cc1 | 0.346
CN(C)C/C=C/C(=O)Nc1ccc(C(=O)N2CCC[C@@H](Nc3ncc(Cl)c(-c4c[nH]c5ccccc45)n3)C2)cc1 | 0.437
COc1cc(N2CCC(N3CCN(C)CC3)CC2)ccc1Nc1ncc(Cl)c(-c2c[nH]c3ccccc23)n1 | 0.893
COc1ccc(C(c2c[nH]c3ccccc23)c2c[nH]c3ccccc23)cc1 | 1.04
CC1(C)CC[C@]2(C(=O)O)CC[C@]3(C)C(=CC[C@@H]4[C@@]5(C)C[C@@H](O)[C@H](O)C(C)(C)[C@@H]5CC[C@]43C)[C@@H]2C1 [Maslinic acid] | 0.962
CC(=O)c1ccc(NC2=C(Cl)C(=O)c3ccccc3C2=O)cc1 | 0.908
COC(=O)c1cc(O)c(O)c(O)c1 [Methyl gallate] | 1.07

Compound | cell viability
OC1CCC(Oc2cccc3cnc(Nc4ccc5nc[nH]c5c4)nc23)CC1 (stereo not given) | 1.02
Cc1nn(C)cc1-c1nc2c(N3CCN(Cc4ccc(Cl)cc4)CC3)c(Cl)cnc2[nH]1 | 0.998
CCCCC/C=C\C/C=C\CCCCCCCC(=O)O [Linoleic acid] | 0.87
Cc1c(C)c(NCC(=O)N(C)C2CCN(Cc3ccc(C(N)=O)cc3)CC2)c(C)c(C)c1N | 0.837
COCCN1CCN(Cc2ccc(-c3n[nH]c4c3C(=O)c3c(NC(=O)NN5CCOCC5)cccc3-4)cc2)CC1 | 0.3
O=C(Nc1ccc(CN2CCOCC2)cc1)c1ccc(-c2cccc(Cl)c2)o1 | 0.816
CCNC(=O)c1noc(-c2cc(C(C)C)c(O)cc2O)c1-c1ccc(CN2CCOCC2)cc1 [Luminespib] | 0.48
CONC(=O)Nc1ccc(-c2sc3c(c2CN(C)C)c(=O)n(-c2ccc(OC)nn2)c(=O)n3Cc2c(F)cccc2F)cc1 [Relugolix] | 1.12
COc1ccc(S(=O)(=O)/N=C2\C=CC=C\C2=C/C=C2C=CN(O)C=C2)cc1 | 0.935
COC(=O)c1c2c(c3ccccc3c1O)OC(C)(C)C=C2 [Mollugin] | 1.05
Cc1c(O)c(C)c2c(c1O)C(=O)C[C@@H](c1ccc(O)cc1)O2 [Farrerol] | 0.874
CN1CCN(CCCNc2ncc(Cl)c(-c3cc4c(C(=O)NC5CC5)cccc4s3)n2)CC1 | 0.958
Cc1cc(Nc2cc(N3CCN(C)CC3)nc(Sc3ccc(NC(=O)C4CC4)cc3)n2)n[nH]1 [Tozasertib] | 0.762
Cc1nc(Nc2ncc(C(=O)Nc3c(C)cccc3Cl)s2)cc(N2CCN(CCO)CC2)n1 [Dasatinib monohydrate] | 0.489
Cc1nc(Nc2ncc(C(=O)Nc3c(C)cccc3Cl)s2)cc(N2CCN(CCO)CC2)n1 [Dasatinib] | 0.348
Cc1nn2c([nH]c(=O)c3cccnc32)c1C#N | 1.02
O=C(NOCCO)c1cc(CN2OCCCC2=O)c(F)c(F)c1Nc1ccc(I)cc1F | 0.84
CC(C)n1nc(-c2ccc3oc(N)nc3c2)c2c(N)ncnc21 | 0.37
CC(C)n1nc(-c2cc3cc(O)ccc3[nH]2)c2c(N)ncnc21 [Torkinib] | 0.733
CC(C)Oc1ccc(-c2nn([C@@H](C)c3oc4ccc(F)cc4c(=O)c3-c3cccc(F)c3)c3ncnc(N)c23)cc1F | 0.937
Nc1ccc(-c2cnc(N)c(-c3ccc(Cl)cc3)c2)cn1 | 1.07
Oc1cc(-c2nc(-c3ccccc3)[nH]c2-c2ccncc2)ccc1Cl | 1.22
CC(C)CN(CC(=O)N1CCN(CC(OCc2ccc3ccccc3c2)c2ccc(Cl)cc2Cl)CC1)CC(C)C (stereo not given) | 1.12
CC(=O)O[C@H]1CC(=O)OC(C)(C)[C@@H]2CC(=O)[C@]3(C)[C@H](CC[C@@]4(C)[C@@H](c5ccoc5)OC(=O)[C@H]5O[C@]543)[C@@]12C [Nomilin] | 1.15
CC(=O)O[C@@H]1C[C@H](O)[C@@]23CO[C@@H](O)[C@]1(C)[C@@H]2C[C@@H](O)[C@]1(C)[C@@H]3C(=O)[C@H](OC(C)=O)[C@@]2(C)[C@H](c3ccoc3)C[C@H]3O[C@]321 [Toosendanin] | 0.408

Compound | cell viability
C[C@H](O)[C@@H](O)[C@@H](O)[C@H](O)C=O [L-(-)-Fucose] | 1.09
O=C(O)c1ccc(S(=O)(=O)N(Cc2ccc(OC(F)(F)F)cc2)c2ncc(C(F)(F)F)cc2Cl)cc1 | 0.969
O=C(Nc1ccc2[nH]nc(-c3ccncc3)c2c1)[C@@H]1CCN(CC(=O)N2CCN(c3ccc(-c4ncccn4)cc3)CC2)C1 | 0.831
COc1ccccc1C(=O)Nc1cc2c(cc1N1CCCCC1)n(C)c(=O)n2C | 0.977
CC(=O)O[C@H](CC=C(C)C)C1=CC(=O)c2c(O)ccc(O)c2C1=O [Acetyl shikonin] | 1.05
Cc1nc(Nc2ccc(F)cc2)nc(N2CCc3ccccc3C2C)c1C (stereo not given) [Revaprazan hydrochloride] | 0.852
Cc1cc(C(=O)Nc2cccc(C(=O)Nc3cccc(C(F)(F)F)c3)c2)on1 | 1.1
Cc1ccc(C(=O)Nc2cccc(C(F)(F)F)c2)cc1Nc1nc(-c2cccnc2)nc2c1cnn2C | 0.974
Cc1cc(Nc2ncc3c(n2)N(C)C(=O)N(c2cc(NC(=O)c4cccc(C(F)(F)F)c4)ccc2C)C3)n(C)n1 [Pluripotin] | 0.301
COc1cc2nccc(Oc3ccc(NC(=O)c4cn(C(C)C)c(=O)n(-c5ccc(F)cc5)c4=O)cc3F)c2cc1OC | 0.893
Cc1c(CN2CCN(S(C)(=O)=O)CC2)sc2c(N3CCOCC3)nc(-c3cnc(N)nc3)nc12 | 0.514
COC1(c2sc3c(N4CCOCC4)nc(-c4cnc(N)nc4)nc3c2C)COC1 | 0.496
Cc1c(CN2CCN(C(=O)[C@H](C)O)CC2)sc2c(N3CCOCC3)nc(-c3cnc(N)nc3)nc12 [Apitolisib] | 0.434
CONC(=O)c1ccccc1Nc1cc(Nc2cc(C)nn2C(C)C)ncc1Cl | 0.889
CN(C)CCCOc1ccc(-c2ccc3ncc4c(c3c2)n(C2CCOCC2)c(=O)n4C)cn1 | 0.878
COc1ccc(-c2ccc3ncc4c(c3c2)n(-c2ccc(N3CCNCC3)c(C(F)(F)F)c2)c(=O)n4C)cn1 | 0.373
Nc1ccc(-c2ccc3ncc4ccc(=O)n(-c5cccc(C(F)(F)F)c5)c4c3c2)cn1 [Torin 2] | 0.414
CC(C)n1c(=O)n(C)c2cnc3cc(F)c(-c4ccc(OCCCN5CCCCC5)nc4)cc3c21 | 0.883
CCC(=O)N1CCN(c2ccc(-n3c(=O)ccc4cnc5ccc(-c6cnc7ccccc7c6)cc5c43)cc2C(F)(F)F)CC1 [Torin 1] | 0.437
CCC(=O)N1CC[C@H](Nc2ncnc3c2CN(c2cnc(OC)c(C(F)(F)F)c2)CC3)C1 [Leniolisib] | 0.904
Cn1cc(C2=C(c3cccc(N)c3)C(=O)NC2=O)c2ccccc21 | 0.932
Cc1nc2cccc(N)c2c(=O)n1C1CCC(=O)NC1=O (stereo not given) [Avadomide] | 0.982
O=C([O-])CN(CCN(CC(=O)[O-])CC(=O)O)CC(=O)[O-].[Na+].[Na+].[Na+] [Edetate Trisodium] | 1.15
O=C(NO)c1cnc(NC2(c3ccccc3)CC2)nc1 | 1.01
C=CC(=O)Nc1cccc(Oc2nc(Nc3ccc(N4CCN(C)CC4)c(F)c3)nc3[nH]ccc23)c1 [Avitinib] | 0.747
